“And” between values parts separate entries of the source, which are not always exact repeats. Equal entries are not always repeated. Results filed as inconclusive are left out. The source holds several records for some structures; these can differ, active in one and inactive in another. The source made the active and inactive calls. Unless noted, the call rests on the fitted dose curve; in most records, active means well fitted curve in the direction sought with a large enough effect in the repeat runs; inconclusive means weak or mixed curves; inactive means no such curve, though single readings can be large; an effect the other way counts as inactive or inconclusive.
Assays:
[1] = A CellTox Green Cytotoxicity Assay to monitor cytotoxicity in HEK293 cells - 32 hour (AID 1224881); further: nearly all actives have a fitted effect of over 40% in size; further: potency means the concentration at half of the fitted maximal effect
Summary of the method: (§1)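 Nonlytic real-time cytotoxicity: HEK293 + CellTox Green reagent plated, 5 h preincubation, pintool compound addition (23 nL in DMSO), 37 C for 40 h, fluorescence measured at successive time points.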

[2] = A CellTox Green Cytotoxicity Assay to monitor cytotoxicity in HepG2 cells - 0 hour (AID 1224882); further: nearly all actives have a fitted effect of over 35% in size
Summary of the method: (§2)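 Read-out is fluorescence of a cyanine dye excluded from live cells that stains DNA of dead HepG2 cells, with signal proportional to cytotoxicity. Plates were read at 0, 8, 16, 24, 32 and 40 h after compound addition.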

[3] = A CellTox Green Cytotoxicity Assay to monitor cytotoxicity in HepG2 cells - 32 hour (AID 1224883); further: nearly all actives have a fitted effect of over 50% in size
Summary of the method: as §2

[4] = A CellTox Green Cytotoxicity Assay to monitor cytotoxicity in HEK293 cells - 8 hour (AID 1224884); further: nearly all actives have a fitted effect of over 35% in size
Summary of the method: as §1

[5] = qHTS RealTime-Glo MT Cell Viability Assay in HepG2 cells - 16 hour (AID 1224885); further: nearly all actives have a fitted effect of over 50% in size
Summary of the method: (§3)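 qHTS, HepG2, 600 cells/well, RealTime-Glo (NanoLuc + prosubstrate) added with cells; 5 h preincubation; DMSO compound addition; 37 C; luminescence at 0/8/16/24/32/40 h.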

[6] = qHTS RealTime-Glo MT Cell Viability Assay in HEK293 cells - 24 hour (AID 1224886); further: nearly all actives have a fitted effect of over 50% in size; further: potency means the concentration at half of the fitted maximal effect
Summary of the method: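 Assay medium contained NanoLuc luciferase plus cell-permeant prosubstrate, added with HEK293 cells at 600 cells/well. After 5 h at 37 C/5% CO2 compounds were added; plates stayed at 37 C for 40 h with serial luminescence reads.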

[7] = qHTS RealTime-Glo MT Cell Viability Assay in HEK293 cells - 8 hour (AID 1224887); further: top concentration of the series differs between compounds; nearly all actives have a fitted effect of over 50% in size
Summary of the method: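 Cells were seeded together with NanoLuc luciferase and a prosubstrate that viable cells reduce to a luciferase substrate. After a 5 h incubation at 37 C/5% CO2, compounds were added and luminescence was measured repeatedly during 40 h of treatment.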

[8] = A CellTox Green Cytotoxicity Assay to monitor cytotoxicity in HEK293 cells - 16 hour (AID 1224888); further: nearly all actives have a fitted effect of over 35% in size
Summary of the method: as §1

[9] = qHTS RealTime-Glo MT Cell Viability Assay in HepG2 cells - 0 hour (AID 1224889); further: nearly all actives have a fitted effect of over 50% in size
Summary of the method: as §3

[10] = qHTS assay to identify small molecule antagonists of the estrogen receptor alpha (ER-alpha) signaling pathway using the BG1 cell line in the presence of 0.1 nM 17-beta-estradiol - cell viability counter screen (AID 1259241); further: nearly all actives have a fitted effect of over 40% in size
Summary of the method: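 CellTiter-Fluor read (30 min, 37C) on ER-alpha/ERE-luc VM7Luc4E2 cells; 22 hr compound treatment; agonist 0.1 nM E2 final; same-well multiplex.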

[11] = qHTS assay to identify small molecule antagonists of the androgen receptor (AR) signaling pathway using the MDA cell line in the presence of 0.5 nM R1881 - cell viability counter screen (AID 1259242); further: nearly all actives have a fitted effect of over 45% in size
Summary of the method: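 Counter screen for cytotoxicity run in the same wells as the AR antagonist reporter screen: MDA-kb2 cells were treated 16 hr with test compounds and 0.5 nM R1881, then live-cell protease activity was measured by fluorescence.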

[12] = qHTS assay to identify small molecule HDAC inhibitors - cell viability counter screen (AID 1259365)
Summary of the method: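 To flag cytotoxic hits, 1,500 wild-type HCT-116 cells per well, plated the day before, receive test compounds for 2hr at 37 C before CellTiter-Glo reagent and a luminescence read.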

[13] = qHTS assay to identify small molecule agonists of the sonic hedgehog signaling (Shh) pathway - cell viability counter screen (AID 1259366); further: nearly all actives have a fitted effect of over 50% in size
Summary of the method: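 Fluorescence from CellTiter-Fluor reports live cells in this counter screen. NIH/3T3-derived Gli1-Luc reporter cells receive test compounds for 24hr at 37C; reagent goes in at 23hr.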

[14] = qHTS assay to identify small molecule agonists of the sonic hedgehog signaling (Shh) pathway (AID 1259368; calls by dose curve;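 further: NIH/3T3-derived 3T3Gli1-Luc cells carrying a stable Gli1-driven firefly luciferase reporter; series mostly up to about 92 µM; nearly all actives have a fitted effect of over 15% in size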)
Summary of the method: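 3T3Gli1-Luc (NIH/3T3 clone, stable Gli1-Luc); 4 hr pre-incubation, then cpd in DMSO 24 hr, 37 C/5% CO2; luciferase reagent 30 min RT; luminescence.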

[15] = A CellTox Green Cytotoxicity Assay to monitor cytotoxicity in HepG2 cells - 8 hour (AID 1224890); further: nearly all actives have a fitted effect of over 45% in size
Summary of the method: as §2

[16] = molecular target: Estrogen receptor (Homo sapiens) (UniProt P03372); assay: qHTS assay to identify small molecule antagonists of the estrogen receptor alpha (ER-alpha) signaling pathway using the BG1 cell line in the presence of 0.1 nM 17-beta-estradiol (AID 1259244); further: nearly all actives have a fitted effect of over 50% in size
Chain of Estrogen receptor (Homo sapiens) (P03372 whole entry, looked up): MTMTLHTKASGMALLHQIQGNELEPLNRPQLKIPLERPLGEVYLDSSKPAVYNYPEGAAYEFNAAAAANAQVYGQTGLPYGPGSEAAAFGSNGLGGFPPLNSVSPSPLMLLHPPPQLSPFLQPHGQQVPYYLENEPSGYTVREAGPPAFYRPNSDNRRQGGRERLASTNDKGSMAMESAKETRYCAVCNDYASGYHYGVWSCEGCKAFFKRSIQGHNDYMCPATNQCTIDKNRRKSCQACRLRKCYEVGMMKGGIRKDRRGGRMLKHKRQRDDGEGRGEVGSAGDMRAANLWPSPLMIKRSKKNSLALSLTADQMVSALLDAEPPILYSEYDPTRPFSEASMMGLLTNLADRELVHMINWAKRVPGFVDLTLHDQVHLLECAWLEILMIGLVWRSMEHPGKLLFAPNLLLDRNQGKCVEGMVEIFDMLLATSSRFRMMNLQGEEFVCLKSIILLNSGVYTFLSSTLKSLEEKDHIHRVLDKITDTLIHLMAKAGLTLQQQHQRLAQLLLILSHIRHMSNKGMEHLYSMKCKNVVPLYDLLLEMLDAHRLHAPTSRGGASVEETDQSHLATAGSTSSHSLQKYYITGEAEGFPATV
Summary of the method: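 Cells: VM7Luc4E2, endogenous ER-alpha, 4x ERE-luc stable. Pre-culture 5 d, phenol red-free, charcoal-stripped FBS. Plated 24 h, compound + E2 0.1 nM final, 22 h 37C/5% CO2. Readout ONE-Glo luminescence.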

[17] = qHTS assay to identify small molecule HDAC inhibitors (AID 1259364); further: nearly all actives have a fitted effect of over 45% in size; further: potency means the concentration at half of the fitted maximal effect
Summary of the method: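 Luminescence from a cell-permeant luminogenic class I/II HDAC substrate reports endogenous deacetylase activity in intact HCT-116 cells treated with compounds for 2 h.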

[18] = qHTS assay to identify small molecule antagonists of the sonic hedgehog signaling (Shh) pathway - cell viability counter screen (AID 1259367); further: nearly all actives have a fitted effect of over 55% in size
Summary of the method: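 Seed 3T3 Gli1-Luc cells at 2,000 per well; incubate 4 hr; add compound in DMSO, then conditioned medium; incubate at 37C with 5% CO2; add CellTiter-Fluor after 23 hr; read fluorescence 1 hr later.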

[19] = qHTS assay to identify small molecule phospholipidosis (PLD) inducers (AID 1259344; active means well fitted curve in the direction sought with a large enough effect; an effect the other way counts as inactive or inconclusive)
Summary of the method: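 Quantitative HTS in HepG2: compound plus LipidTOX Red dye for 24 h, paraformaldehyde fixation with Hoechst 33342, widefield high-content imaging; amiodarone as positive and DMSO as negative control.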

[20] = molecular target: Androgen receptor (Homo sapiens) (UniProt P10275); assay: qHTS assay to identify small molecule antagonists of the androgen receptor (AR) signaling pathway using the MDA cell line in the presence of 0.5 nM R1881 (AID 1259243); further: nearly all actives have a fitted effect of over 50% in size
Chain of Androgen receptor (Homo sapiens) (P10275 whole entry, looked up): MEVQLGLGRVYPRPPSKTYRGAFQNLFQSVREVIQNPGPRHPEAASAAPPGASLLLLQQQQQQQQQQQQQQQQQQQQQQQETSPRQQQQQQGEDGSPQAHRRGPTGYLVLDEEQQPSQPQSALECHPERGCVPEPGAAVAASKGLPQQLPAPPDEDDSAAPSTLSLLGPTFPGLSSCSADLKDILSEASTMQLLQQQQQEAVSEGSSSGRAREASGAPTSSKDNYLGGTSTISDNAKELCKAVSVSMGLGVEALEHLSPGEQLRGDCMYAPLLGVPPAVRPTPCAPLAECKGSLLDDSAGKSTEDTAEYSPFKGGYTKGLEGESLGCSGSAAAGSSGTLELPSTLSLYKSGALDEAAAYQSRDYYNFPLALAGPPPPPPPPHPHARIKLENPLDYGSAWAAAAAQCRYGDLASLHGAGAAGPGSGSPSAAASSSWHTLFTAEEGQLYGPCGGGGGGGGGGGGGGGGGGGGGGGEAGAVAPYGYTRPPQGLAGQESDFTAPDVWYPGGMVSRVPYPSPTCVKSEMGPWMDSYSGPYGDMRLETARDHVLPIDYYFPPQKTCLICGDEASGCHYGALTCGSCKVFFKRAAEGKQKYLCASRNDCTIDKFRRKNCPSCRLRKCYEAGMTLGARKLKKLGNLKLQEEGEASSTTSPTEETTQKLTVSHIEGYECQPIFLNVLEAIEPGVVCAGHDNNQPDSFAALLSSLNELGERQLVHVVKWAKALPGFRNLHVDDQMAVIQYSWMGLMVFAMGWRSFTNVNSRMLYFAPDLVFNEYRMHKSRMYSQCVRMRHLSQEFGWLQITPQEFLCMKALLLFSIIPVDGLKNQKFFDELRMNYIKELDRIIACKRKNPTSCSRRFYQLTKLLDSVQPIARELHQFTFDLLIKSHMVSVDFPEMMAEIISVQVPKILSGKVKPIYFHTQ
Summary of the method: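 Luciferase luminescence is the read-out: compounds are tested for suppressing 0.5 nM R1881-driven MMTV reporter activity in MDA-kb2 cells after 16 hr at 37C.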

Measured: Potency

COc1ccc([N+](=O)[O-])cc1N
not listed: [15] | [16] | [17] | [18] | [19] | [20]
inactive: all other assays above

CC1(C)S[C@@H]2[C@H](NC(=O)COc3ccccc3)C(=O)N2[C@H]1C(=O)O
not listed: [8] | [19] | [20]
inactive: all other assays above

CNC(=S)N(C)C
inactive and 13 µM (active): [6]
not listed: [15] | [16] | [19] | [20]
inactive: all other assays above

O=c1[nH]cnc2[nH]ncc12
not listed: [16] | [20]
inactive: all other assays above

Cc1ccc(C(C)C)c(O)c1
not listed: [16] | [20]
inactive: all other assays above

COc1cc(OC)c(C(=O)CCCN2CCCC2)c(OC)c1
not listed: [16]
inactive: all other assays above

CCCCCCCO
not listed: [16] | [19] | [20]
inactive: all other assays above

CCCCCC(=O)O
not listed: [15] | [16] | [19]
inactive: all other assays above

CC(C)CC(C)O (stereo not given)
not listed: [8] | [16] | [18] | [19] | [20]
inactive: all other assays above

O=C(O)c1ccc(C(=O)O)c(C(=O)O)c1
not listed: [15] | [18] | [19]
inactive: all other assays above

CC(C)OP(=O)(CP(=O)(OC(C)C)OC(C)C)OC(C)C
not listed: [15] | [16] | [19] | [20]
inactive: all other assays above

c1ccc(Oc2ccccc2)cc1
not listed: [16] | [18] | [19] | [20]
inactive: all other assays above

O=C(O)c1cc2ccccc2cc1O
active: [17] 27.1 µM and 24.3 µM
not listed: [8] | [19]
inactive: all other assays above

CCCCCCCCCCO
39 µM (active) and inactive: [1]
not listed: [8] | [17] | [18] | [19] | [20]
inactive: all other assays above

NCCNCCN
not listed: [8] | [16] | [18] | [20]
inactive: all other assays above

NCCCCCCN
not listed: [16] | [17] | [19] | [20]
inactive: all other assays above

Reference: PubChem BioAssay (Tox21)
